Experimental data from PubChem BioAssay AID422 (Emory University Molecular Libraries Screening Center, 2006).
Hit rate of the full screen: of about 160,000 compounds, about 310 (0.19%) were called active. Only a selection was taken, and actives are over-represented in it overall. A number with no mark means an inactive call. Cut-off read from the data, not from the text of the source: active = inhibition above about 30%; inactive = the rest.

target: 14-3-3 protein gamma (Homo sapiens) (UniProt P61981); test: modulators of 14-3-3 gamma protein binding, primary screen, biochemical, fluorescence polarization (AID 422); settings: FP, 14-3-3gamma / TMR-pS259-Raf peptide binding; at 40 µM; stronger effect = higher value;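 note: 0% = protein plus tracer without compound and 100% = blank with tracer alone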
Sequence (P61981 whole entry, looked up): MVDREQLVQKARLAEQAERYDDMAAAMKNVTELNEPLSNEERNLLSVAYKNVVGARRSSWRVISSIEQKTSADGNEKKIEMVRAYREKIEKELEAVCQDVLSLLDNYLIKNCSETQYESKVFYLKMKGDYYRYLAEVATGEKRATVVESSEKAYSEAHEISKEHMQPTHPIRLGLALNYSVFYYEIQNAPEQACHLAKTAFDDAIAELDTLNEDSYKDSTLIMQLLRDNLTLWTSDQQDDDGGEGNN

Compared with CCCCCc1ccc(S(=O)(=O)Nc2cnc3ccccc3c2)cc1, CCCCOC(=O)c1cc(-c2ccccc2)nc2ccc(Br)cc12 is higher in inhibition: 0.52% for the first, 2.65% for the second.

First: CC1CCN(CCCNC(=O)C2CC(=O)N(C3CCCCCCC3)C2)CC1 (stereo not given)
Second: O=C(NCCN1CCCC1)C1CCC(CNS(=O)(=O)c2ccc(Cl)cc2)CC1 (stereo not given)
The inhibition of the first is higher: 3.07% for the first, 1.41% for the second.

First: Cn1c(SCc2ccccc2Br)nnc1-c1ccc([N+](=O)[O-])cc1
Second: Cc1ccccc1N=Cc1cccc([N+](=O)[O-])c1O
The inhibition of the first is lower: -3.43% for the first, 5.41% for the second.

Compared with CCOC(=O)C(NC(=O)c1ccc(OC)cc1)(NC1CCCCC1)C(F)(F)F (stereo not given), CCSCCOC(=O)C1=C(C)NC(=O)NC1c1ccc(OC)cc1 (stereo not given) is higher in inhibition: -6.18% for the first, -1.92% for the second.

Going from O=C(NCCn1cc(SCc2cccc(F)c2)c2ccccc21)c1ccccc1F to CC(C)CCNC(=O)c1ccc2c(c1)N(Cc1ccccc1)C(=O)CS2, the inhibition rises from 0.8% to 3.32%.

Compared with COc1cc([N+](=O)[O-])ccc1NC(=O)C1CC(=O)NC(=Nc2ccc(C)cc2)S1 (stereo not given), COc1ccc(C)cc1NC(=O)C1(S(=O)(=O)c2ccc(Cl)cc2)CC1 is lower in inhibition: 1.95% for the first, -7.62% for the second.

Going from Cc1ccc2[nH]cc(C(=O)c3ccccc3)c(=O)c2c1 to O=C(NCc1ccco1)c1ccc2c(=O)n(Cc3ccc(Cl)cc3)c(=S)[nH]c2c1, the inhibition rises from -15% to -14.3%.

First: O=C(c1ccco1)N1CCN(c2cccc(Cl)c2)CC1
Second: O=[N+]([O-])c1ccc(N2CCN(S(=O)(=O)c3ccc4ccccc4c3)CC2)cc1NCc1ccco1
The inhibition of the first is lower: -9.3% for the first, -5.05% for the second.

Going from CC1CC(C)CN(C(=O)c2cc3c(=O)oc4ccccc4c3s2)C1 (stereo not given) to CC1=C(C(=O)OCC2CCCO2)C(c2ccccc2Cl)C2=C(CCCC2=O)N1 (stereo not given), the inhibition rises from -6.3% to -2.91%.

Going from O=C(Nc1cccc(-c2nc3ccccc3s2)c1)c1cccnc1Cl to Cc1ccc2nc(-c3cc(NC(=O)c4cc(Cl)ccc4[N+](=O)[O-])ccc3Cl)oc2c1, the inhibition rises from -17.9% to -15.8%.

First: COc1cc(NS(=O)(=O)c2c(C)n[nH]c2C)cc(OC)c1
Second: COc1cc(NS(=O)(=O)c2ccc3c(c2)CCN3C(C)=O)cc(OC)c1
The inhibition of the first is lower: -0.99% for the first, 0.2% for the second.

Compared with COc1cc2c(=O)n(CC3CCCO3)c(=O)n(CC(=O)c3ccc(Br)cc3)c2cc1OC (stereo not given), COc1ccc(C2C(C(=O)c3cccs3)=C(O)C(=O)N2CCN(C)C)cc1 (stereo not given) is higher in inhibition: -0.78% for the first, 11.4% for the second.

Compared with Cc1cc(OCC(=O)Nc2sc3c(c2C(N)=O)CCCC3)ccc1[N+](=O)[O-], Cc1cc(OCC(=O)Nc2ncc(S(=O)(=O)c3ccc([N+](=O)[O-])cc3)s2)cc(C)c1Cl is higher in inhibition: -9.64% for the first, -4.64% for the second.

Going from O=C(Nc1c2c(nn1-c1ccc(F)cc1)CSC2)c1cccc(F)c1 to COc1ccc(C2=NN(c3ccccc3)C(c3ccc(F)cc3)C2)cc1 (stereo not given), the inhibition falls from -4.31% to -10.6%.

Compared with Cc1ccccc1N1C(=O)C2C3C=CC(C4CC34)C2C1=O (stereo not given), CC(C)(C)c1ccc(C2SCC(=O)N2c2ccccc2F)cc1 (stereo not given) is lower in inhibition: 8.35% for the first, -3.17% for the second.

First: CCC(C)Nc1ncnc2c1cnn2-c1cccc(C)c1 (stereo not given)
Second: CCOc1ccc(C2Nc3ccccc3-c3nnc(SC)nc3O2)cc1C (stereo not given)
The inhibition of the first is higher: 2.9% for the first, -68.8% for the second.

Compared with CC(=O)Nc1ccccc1Sc1ccc2c3c(cccc13)C(=O)N(c1ccc(C)cc1)C2=O, O=C1c2cccc3cccc(c23)C(=O)N1c1cccc(O)c1 is higher in inhibition: -10.1% for the first, -4.23% for the second.

Compared with O=C(O)c1ccc(N2NC(c3ccccc3)=CC2O)cc1 (stereo not given), Cn1ccnc1SCC(=O)Nc1ccc(F)cc1 is lower in inhibition: -4.41% for the first, -12.9% for the second.

First: O=C(CCS(=O)(=O)c1nc(-c2cccs2)cc(C(F)(F)F)n1)Nc1cc(Cl)ccc1O
Second: CSc1nc(OCC(=O)c2ccccc2)c2c3c(sc2n1)CCCC3
The inhibition of the first is lower: -33.5% for the first, 4.08% for the second.

Compared with CSc1nnc2c(n1)OC(c1ccc3c(c1)OCO3)Nc1ccccc1-2 (stereo not given), CCOC(=O)c1sc2ncnc(N3CCCC(C(=O)OCC)C3)c2c1C (stereo not given) is lower in inhibition: 6.07% for the first, -2.94% for the second.

With CCSCCSc1nc(C)cc(C)n1 the inhibition was -17.9%.

O=C(c1ccco1)N1CCN(c2ccc([N+](=O)[O-])c(NCc3cccnc3)c2)CC1 was tested, and the inhibition was 46.1% (active).
For O=C1c2cccc3c(N=Cc4ccccc4O)ccc(c23)C(=O)N1c1ccccc1, the inhibition was 31.4% (active).
For CSc1nnc2c(n1)OC(c1ccccc1Cl)Nc1ccccc1-2 (stereo not given), the inhibition was 31.9% (active).
For Cc1c(Cl)c(C)c([N+](=O)[O-])c(O)c1C=Nc1ccc(Br)cc1C(=O)O, the inhibition was 46.9% (active).
